# Columns and labels:
# CHO = experiment: % viability of CHO cells (MTT); higher = less toxic; settings: 48 h
# Summary of the method: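 For 48 h, attached CHO cells (10^6 cells/well, 200 µL, seeded the night before) were kept in fresh medium carrying compound at 2 or 20 µM. A colorimetric tetrazolium (MTT) assay then gave survival as percent viability versus untreated cells.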
# HepG2-A16-CD81 = experiment: % inhibition of HepG2 viability (CellTiter-Glo); higher = more toxic; settings: 5 µM;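 further: HepG2-A16-CD81 hepatoma cells plated as in the liver-stage assay but without sporozoites, with DMSO wells as negative and 25 µM puromycin as positive control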
# [1] = system: Plasmodium falciparum NF54 stage IV/V gametocytes; experiment: % inhibition of gametocyte viability (PrestoBlue); higher = more inhibition; settings: 48 h
# Summary of the method: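 Stage IV/V NF54 gametocytes at 2% gametocytaemia and 5% haematocrit (100 µL/well) were treated with compound at 1 or 5 µM and incubated for 48 h at 37 °C under stationary, hypoxic conditions. PrestoBlue (10 µL) was then added for 2 h, and fluorescence at 612 nm was read on 70 µL of transferred supernatant. Percent inhibition of gametocyte viability was normalised to vehicle and kill controls within one run.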
# [2] = system: Plasmodium falciparum NF54 asexual blood stage; experiment: % inhibition of asexual blood stage proliferation (pLDH); higher = more inhibition; settings: 72 h
# Summary of the method: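 Plasmodium falciparum NF54 ring-stage cultures (1% haematocrit, 2% parasitaemia) were incubated with compound at 2 or 20 µM for 72 h at 37 °C under 4% CO2, 3% O2 and 93% N2. Survival was read at 620 nm with the parasite lactate dehydrogenase assay. Results were reported as percent inhibition of asexual proliferation relative to controls.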
# [3] = system: Plasmodium falciparum NF54 stage IV/V gametocytes; experiment: % inhibition of gametocyte viability (ATP bioluminescence); higher = more inhibition; settings: 24 h
# Summary of the method: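 Stage IV/V NF54 gametocytes from density gradients (30,000 per well, 96-well plates) were incubated with compound at 1 or 5 µM for 24 h at 37 °C. A single run supplied percent inhibition of gametocyte viability, based on ATP measured with Promega BacTiter Glo and normalised to control wells.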
# [4] = system: Plasmodium falciparum NF54 stage IV/V gametocytes; experiment: % inhibition of gametocyte viability (luciferase reporter); higher = more inhibition; settings: 48 h
# Summary of the method: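 Stage IV/V gametocytes of the NF54-Pfs16-GFP-Luc line (2% gametocytaemia, 2% haematocrit) were exposed to compound at 1 or 5 µM. Incubation was 48 h at 37 °C, stationary and hypoxic. Luminescence was read on 30 µL lysate plus 30 µL Promega luciferin substrate on a GloMax-Multi+ reader with 10 s integration. Percent inhibition was normalised to DMSO and kill controls from a single run.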
SMILES,% viability of CHO cells (CHO; 2 µM) [%],% viability of CHO cells (CHO; 20 µM) [%],% inhibition of HepG2 viability (HepG2-A16-CD81) [%],% inhibition of gametocyte viability ([1]; 1 µM) [%],% inhibition of gametocyte viability ([1]; 5 µM) [%],% inhibition of asexual blood stage proliferation ([2]; 2 µM) [%],% inhibition of asexual blood stage proliferation ([2]; 20 µM) [%],% inhibition of gametocyte viability ([3]; 1 µM) [%],% inhibition of gametocyte viability ([3]; 5 µM) [%],% inhibition of gametocyte viability ([4]; 1 µM) [%],% inhibition of gametocyte viability ([4]; 5 µM) [%]
CC(C)(C)c1cc(C(=O)/C(C#N)=N/Nc2cccc(Cl)c2)no1,113,97.4,44.1,< 0,< 0,-1.08,24.2,< 0,< 0,< 0,< 0
CNc1nc(=O)[nH]cc1F,95.1,98.5,-2.31,< 0,8.84,-10.3,-14.1,< 0,< 0,< 0,< 0
Cc1ccn2c(C(=O)NCc3ccccc3)c(C)nc2c1,276,53.7,-0.843,3.75,36.6,44.3,74.9,< 0,< 0,2.75,0.0756
CC1(C)C[C@H]1C(=O)N/C(=C\CCCCSC[C@@H](N)C(=O)O)C(=O)O,229,49.5,-5.39,25.1,25.8,20.8,20.1,< 0,< 0,< 0,< 0
O=C1CCC(N2C(=O)c3ccccc3C2=O)C(=O)N1 (stereo not given),129,120,-2.75,< 0,< 0,30.6,69.3,< 0,< 0,0.963,6.01
Cc1ccc(NC(=O)c2cc(Cl)ccc2O)cc1,101,-0.714,29.4,< 0,< 0,57.7,98.8,< 0,< 0,5.12,4.7
O=C(NNC(=S)Nc1ccc(Cl)cc1)c1ccncc1,116,76.6,4.57,6.58,< 0,3.73,-4.99,< 0,< 0,< 0,< 0
c1cc(CN2CCCNCCNCCCNCC2)ccc1CN1CCCNCCNCCCNCC1,104,109,-0.261,7.81,31,16.7,34.9,6.22,< 0,< 0,< 0
CN(C)[C@@H]1C(=O)C(C(N)=O)=C(O)[C@@]2(O)C(=O)C3=C(O)c4c(O)c(NC(=O)CN5CCCC5)cc(F)c4C[C@H]3C[C@@H]12,99.3,125,21,13.1,< 0,72.1,88,< 0,< 0,< 0,< 0
O=C(/C=C/n1cnc(-c2cc(C(F)(F)F)cc(C(F)(F)F)c2)n1)NNc1cnccn1,102,103,-11.2,11.2,-0.3,-23.5,56.5,0.272,< 0,0.0379,< 0
O=C(NCc1ccc(F)cc1)c1c(O)c2ncccc2[nH]c1=O,121,91.5,5.33,< 0,20.1,54.8,31.4,3.16,< 0,5.58,< 0
CC(=O)Oc1ccccc1C(=O)Nc1ncc([N+](=O)[O-])s1,91.3,111,3.62,14.9,28.5,14.2,71.2,10.5,5,0.222,17.6
CCOC(=O)/C=C/[C@H](C[C@@H]1CCNC1=O)NC(=O)[C@@H](CC(=O)[C@@H](NC(=O)c1cc(C)on1)C(C)C)Cc1ccc(F)cc1,124,129,2.38,27.5,17.3,16.3,53.7,4.33,< 0,1.29,10.2
CCCCOC(=O)Nc1cc2nc(C3CCCCC3)[nH]c2cc1N(CC)CC,98.9,101,3.15,< 0,< 0,18.6,83.2,< 0,19.3,< 0,< 0
NC(=O)c1[nH]c2ccc(S(N)(=O)=O)cc2c1-c1ccccc1,93.5,98.8,8.64,< 0,19.1,16.9,72.7,< 0,< 0,11.7,< 0
CSC[C@H]1CN(Cc2c[nH]c3c(N)ncnc23)C[C@@H]1O,68.9,46.2,8.54,< 0,< 0,14.2,8.91,< 0,< 0,< 0,6.79
COC(=O)Nc1nc2cc(Sc3ccccc3)ccc2[nH]1,103,101,32.9,< 0,11.8,-7.16,5.37,3.38,< 0,< 0,< 0
CCCCc1ccc(-c2cc(C(=O)O)cc(-c3ccc(Cl)cc3)n2)cc1,93.4,108,14.4,9.55,12.3,43,102,< 0,< 0,0.176,8.67
O=[N+]([O-])c1cn(Cc2nc(O)nc(O)c2Br)cn1,95.9,109,-3.1,9.08,21.3,38.7,55.8,0.137,< 0,< 0,4.07
O=C(NC(=O)N1CCCc2ccccc21)c1ccc(Cl)cc1Cl,95.4,99.1,-0.619,0.538,13.4,1.37,-6.87,< 0,< 0,< 0,< 0

SMILES,% viability of CHO cells (CHO; 2 µM) [%],% viability of CHO cells (CHO; 20 µM) [%],% inhibition of HepG2 viability (HepG2-A16-CD81) [%],% inhibition of gametocyte viability ([1]; 1 µM) [%],% inhibition of gametocyte viability ([1]; 5 µM) [%],% inhibition of asexual blood stage proliferation ([2]; 2 µM) [%],% inhibition of asexual blood stage proliferation ([2]; 20 µM) [%],% inhibition of gametocyte viability ([3]; 1 µM) [%],% inhibition of gametocyte viability ([3]; 5 µM) [%],% inhibition of gametocyte viability ([4]; 1 µM) [%],% inhibition of gametocyte viability ([4]; 5 µM) [%]
COC(=O)Nc1nc2cc(S(=O)c3ccccc3)ccc2[nH]1 (stereo not given),118,78,12.1,10.1,11.8,8.21,7.99,1.75,< 0,< 0,< 0
Cc1cc(C)n2nc(C(=O)NS(=O)(=O)c3c(C)cccc3OC(F)(F)F)nc2n1,110,122,8.44,33.8,85.1,33.6,59.9,< 0,< 0,14.1,14.2
Clc1ccc(Cn2c(CN3CCCC3)nc3ccccc32)cc1,97.8,91.5,2.06,23.6,61,11.9,69,10.2,57.1,1.55,< 0
COc1c(F)c(F)cc2c(=O)c(C(=O)O)cn(C3CC3)c12,82.2,80.7,3.68,16.8,16.9,20.8,56.5,< 0,< 0,< 0,< 0
COc1ccc(C2CNC(=O)C2)cc1OC1CCCC1 (stereo not given),95.4,125,-2.26,< 0,12,28.3,40.1,< 0,< 0,8.32,7.49
CC(=O)N[C@H](C)C(=O)N[C@H](Cc1ccccc1)C(=O)O,91.7,87.7,8.11,< 0,-0.199,24.6,81.8,< 0,< 0,17.2,< 0
CCC(C)n1ncn(-c2ccc(N3CCN(c4ccc(OCC5COC(Cn6cncn6)(c6ccc(Cl)cc6Cl)O5)cc4)CC3)cc2)c1=O (stereo not given),119,119,26.2,2.77,1.55,10.1,83.4,3.02,< 0,< 0,< 0
COc1c(NC(=O)[C@H]2CC[C@@H](COc3ccc([N+](=O)[O-])cc3)CC2)c(F)cc2c(=O)c(C(=O)O)cn(C3CC3)c12,104,102,-1.96,< 0,23,8.56,70,0.404,< 0,< 0,9
CCCC1(C2CC2)c2cc(Cl)ccc2NC(=O)N1C (stereo not given),60.2,59.9,1.91,< 0,6.87,18,53.6,< 0,< 0,0.472,< 0
O=c1cc(OCc2ccccc2)ccn1Cc1ccccc1,82.6,98.7,-3.88,14.1,6.4,6.62,51.5,< 0,< 0,< 0,< 0
Cc1ccc(S(=O)(=O)Nc2cccc3cccnc23)cc1,76,-0.468,-5.32,13.9,< 0,55,103,< 0,47.3,< 0,5.04
COc1ccc(NC(=O)CC2Sc3ncnn3C2=O)cc1 (stereo not given),99.9,-0.591,10.8,< 0,2.6,29.9,26.3,0.572,16.9,< 0,15.3
CN1CCN(Cc2ccc(-c3cnc4[nH]cc(-c5ccc6[nH]ccc6c5)c4c3)cc2)CC1,68,26.3,21.4,10,< 0,66,66.9,11,65.5,< 0,< 0
O=[N+]([O-])/C(Br)=C/c1ccc(Br)o1,89.2,99.8,-4.63,23.1,57,27.6,2.9,6.32,14.3,4.3,49.5
O=C(O)/C=C/C=C/c1cccc(Oc2cc(Cl)cc(Cl)c2)c1,97.3,110,-6,< 0,< 0,30.7,41.4,3.95,2.02,9.35,0.936
O=C(N[C@H](CCS)C(=O)N[C@H](Cc1ccccc1)C(=O)O)c1cc2ccccc2[nH]1,78.3,74.3,-0.7,< 0,< 0,1.01,7.64,< 0,< 0,< 0,12
CC(C)(C)c1ccc(C(Cn2cccc(C(F)(F)F)c2=O)NC2Cc3ccccc3C2)cc1 (stereo not given),106,94.3,-1.5,10,21.3,32.7,69.1,< 0,< 0,< 0,3.42
O=c1nc(N2CCN(CC3CCCCC3)CC2)sc2c([N+](=O)[O-])cc(C(F)(F)F)cc12,95.8,112,7.83,< 0,4.32,37,107,< 0,< 0,8.82,< 0
Cc1nc2ccc(Cl)cc2c(-c2ccccc2)c1CC(=O)O,121,61.2,6.38,< 0,< 0,37.6,40.5,< 0,< 0,7.85,13.3
CC(C)(C)c1ccc(OCCn2nc(C(=O)O)c3ccccc3c2=O)cc1,100,104,1.37,< 0,< 0,4.78,19.9,< 0,< 0,< 0,< 0

# Reference: the supplement of paper PMC7801607
